Peg3 prom inh – reduces Peg3 promoter-driven luciferase expression in HeLa | 360,000 tested, 1.7% active | inhibition, % at 20 µM | HeLa PEG-Prom luciferase reporter, luminescence, overnight | AID 588405;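 active means inhibition of at least 50% at 20 µM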
Shn3 inh set2 – inhibitors of Schnurri-3 3'UTR reporter in osteoblasts; Clone20 osteoblast Shn3 3'UTR firefly luciferase, 24 h; inhibition, % at 12.5 µM; 360,000 tested, 0.52% active;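 active means mean inhibition of at least 75% with every replicate also reaching 75%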;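 further: 0% = median of neutral control wells and 100% = pilot-screen positive control compound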
KKLEB tox – CF airway cell cytotoxicity counter-screen; KKLEB CF airway cells viability, ATPlite luminescence, overnight; hits give low values; cells stimulated with P. aeruginosa culture filtrate; activity change (cytotoxicity), % at 5 µM; 360,000 tested, 0.36% active; AID 602141;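 active means corrected activity change at or below -50% at 5 µM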
CF NFkB inh – blocks PAF-induced NF-kB reporter in cystic fibrosis cells. KKLEB NF-kB-GFP reporter, GFP fluorescence overnight. 360,000 tested, 0.86% active. inhibition, % at 5 µM. AID 588850;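 active means at least 50% inhibition at 5 µM, scaled per plate between neutral and stimulator controls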;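 further: PAF is a Pseudomonas aeruginosa culture filtrate used as stimulus; plate controls were PAF-stimulated DMSO wells for no effect and unstimulated DMSO wells for full effect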
HIF-2a inh – inhibitors of HIF-2a; 786-0 RCC cells HIF-2a reporter, luciferase luminescence, overnight; inhibition, % at 18.8 µM; 360,000 tested, 0.72% active; AID 624352;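 active means inhibition of the luminescence signal of 40% or more relative to plate controls, in a single-dose primary screen at 18.75 µM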
The depositor's hits bear a star; . = not tested or not shown. A selection: hits, their analogues and other compounds. The true share with any hit is near 2.6%.

SMILES	Peg3 prom inh	Shn3 inh set2	KKLEB tox	CF NFkB inh	HIF-2a inh
CC(C)(C)c1nnc(NS(=O)(=O)c2ccc([N+](=O)[O-])cc2)s1	4.8	0.3	6.6	9.0	8.5
OC[C@@H]1CN(Cc2ccc(-c3ccccc3)cc2)C[C@H](n2cnc3c(NCc4ccc(F)cc4)ncnc32)O1	33.2	80.6*	-13.8	18.9	-34.4
COCCN(Cc1ccccc1)C(=S)Nc1ccc(Cl)cc1	-265.5	26.6	3.9	-4.3	-8.1
COc1ccc(NS(=O)(=O)c2ccc(OC)c(N(C)S(=O)(=O)c3ccc(Cl)cc3)c2)cc1	35.1	87.3*	-16.4	17.1	12.5
CC(=O)N(C1=C(N)C(=O)c2ccccc2C1=O)C(C)C	-5.7	-24.1	-2.4	5.3	5.6
CC(=O)Nc1ccc(SCC(=O)NCCc2ccc(F)cc2)cc1	-3.8	5.2	2.0	7.2	2.1
COc1ccccc1CN(Cc1nc2ccccc2c(=O)[nH]1)S(=O)(=O)c1ccc2ccccc2c1	58.4*	20.7	-15.5	33.1	8.9
COc1ccc(CCN2C(=O)c3ccccc3NC2c2cc(Cl)c(O)c(OC)c2)cc1 (stereo not drawn)	-10.7	-6.1	-11.1	0.4	-18.7
CC(C)NC(=O)NC(=O)COC(=O)CCCSc1nc2ccccc2s1	-0.7	-2.7	14.5	8.9	13.0
Nc1ncnc2c1nc(Sc1ccc(Cl)cc1)n2[C@@H]1O[C@@H]2COP(=O)(O)O[C@H]2[C@H]1O	6.6	-30.5	29.2	-2.4	-4.8
O=C(Nc1nc2ccccc2[nH]1)c1cccs1	-214.8	-23.9	-11.1	-31.9	-201.3
O=C(c1nn2c(C(F)(F)F)cc(-c3ccco3)nc2c1Br)N1CCCc2ccccc21	60.4*	25.1	-21.0	18.2	31.7
COc1ccc(C(=O)NC(C)c2ccccc2)cc1Br (stereo not drawn)	12.8	5.5	0.9	11.0	1.6
CCOc1ccc(NS(=O)(=O)c2cc(C(=O)NCCN3CCOCC3)ccc2C)cc1	-2.3	92.3*	-14.4	-16.5	0.0
O=C1C(Cl)=C(N2CCCCC2)C(=O)C(Cl)=C1c1cnc(N2CCCCC2)s1	58.2*	7.8	-4.0	2.7	44.9*
CC1(C)CC(=O)C2=C(C1)OC(N)=C(C#N)C2C1C=CCCC1 (stereo not drawn)	20.6	4.1	-1.3	-1.3	19.1
COc1cccc2c1C(=O)c1c(O)c3c(c(O)c1C2=O)C[C@](O)(C(C)=O)C[C@H]3O[C@@H]1C[C@@H](N)[C@@H](O)[C@@H](C)O1	105.0*	94.1*	15.5	64.6*	8.6
CCCCC(=O)OCC(=O)C1(O)Cc2c(O)c3c(c(O)c2C(OC2CC(NC(=O)C(F)(F)F)C(O)C(C)O2)C1)C(=O)c1c(OC)cccc1C3=O (stereo not drawn)	74.3*	75.3	8.0	-197.0	-13.4
Nc1ncnc2sc3c(c12)CCNC3	-17.6	2.3	-2.4	-16.0	14.4
CCN1CCN(c2ccc(S(=O)(=O)N3CCCCC3)cc2NC(=O)/C=C/c2ccc(OC)c(OC)c2)CC1	-7.0	8.0	-2.1	20.3	-1.5
CCCCN1CC(COCc2ccccc2)Oc2cccc(Oc3ccc(C)cc3)c2S1(=O)=O (stereo not drawn)	4.4	86.6*	-21.5	15.5	8.1
CCC(=O)Nc1cccc(-c2ccc(N3CCC(C)CC3)nn2)c1	-123.9	3.5	-54.7*	8.1	8.9
Fc1ccc(NC(=S)NC2CCN(Cc3ccccc3)CC2)cc1	9.0	11.2	7.3	2.3	2.2
Nc1nc(N)c2cc(Sc3ccc4ccccc4c3)ccc2n1	106.6*	84.6	-16.4	34.8	14.4
O=C(CCl)N1c2ccccc2Sc2c1ccc1ccccc21	58.2*	-2.0	-16.3	4.4	-41.3
SMILES	Peg3 prom inh	Shn3 inh set2	KKLEB tox	CF NFkB inh	HIF-2a inh
O=C1NC[C@H](CCCCN2C[C@H](Cc3ccccc3)N(CC3CCCCC3)C(=O)C2=O)N(CC2CCCCC2)C1=O	.	.	.	.	-25.1
COc1cc(N)c2ncccc2c1Cl	14.3	-18.7	7.1	13.8	11.6
Cc1ccc(Sc2ncnc3onc(C)c23)c(C)c1	0.1	-24.2	-1.9	17.1	-4.3
CC(=O)Cc1cc2cc([N+](=O)[O-])ccc2oc1=O	6.7	-5.7	6.4	-15.4	7.7
COc1cc(/C=N/Nc2nc(N3CCCC3)nc(N3CCCC3)n2)ccc1O	7.9	-7.5	6.4	-6.4	10.6
O=[N+]([O-])c1ccc(/C=N/Nc2nc(-c3ccccc3)c3cc(Br)ccc3n2)o1	62.5*	12.9	3.2	-22.2	4.7
CCOC(=O)Nc1ccc2c(c1)C(=NNC(N)=S)c1ccccc1-2	70.7*	1.7	16.3	-104.4	-64.6
COc1ccc(Oc2nc3c(c(=O)n(C)c(=O)n3C)n2Cc2cccc(OC)c2)cc1	5.0	1.8	9.1	-2.3	18.1
Clc1ccc(C(c2ccccc2)N2CCNCC2)cc1 (stereo not drawn)	-22.2	-19.4	-10.8	2.9	-3.6
O=C(Cn1ccccc1=S)c1ccc(Cl)c(Cl)c1	5.4	-2.5	-3.6	-1.7	-28.6
COc1ccc(NC(=O)c2c(Nc3ccccc3)sc(C(=O)c3ccc(F)cc3)c2N)cc1	29.6	44.8	-53.2*	41.1	-16.3
Cn1ncc(Br)c1NC(=O)Nc1ccc(OC(F)(F)F)cc1	14.3	67.8	3.6	7.1	20.2
COC(=O)CN1C(=O)[C@H]2[C@@H](c3ccc(C)o3)N3C(=O)CN(Cc4ccccc4)C(=O)[C@@]3(C)[C@H]2C1=O	4.3	6.1	-1.1	12.5	9.5
Cc1cc(C)cc(N(CCC#N)C(=O)COC(=O)CNC(=O)c2sc3ccccc3c2Cl)c1	13.5	-12.9	-13.1	14.9	11.6
Oc1c(C(c2cccs2)N2CCN(c3ccccc3)CC2)sc2ncnn12 (stereo not drawn)	20.7	-8.2	6.1	18.2	9.9
CCOC(=O)Nc1ccc2c(c1)C(=NO)c1ccccc1-2	-180.5	92.1*	23.4	-3.2	-288.4
C#CCOCCOCCOCCNc1nc(N2CCN(C(=O)Cn3cc(CCCCN)nn3)CC2)nc(N2CCN(C(=O)Cn3cc(CCCN=C(N)N)nn3)CC2)n1	-0.3	0.4	18.1	-9.1	-2.0
CCCC(C)C(=O)Nc1ccc(S(=O)(=O)Nc2nccs2)cc1 (stereo not drawn)	-1.8	-9.3	-6.2	-8.2	10.8
O=C(Nc1ccc([N+](=O)[O-])cc1)c1nc[nH]c1C(=O)NC1CCCCC1	48.7	38.7	-51.1*	35.3	18.6
COC(=O)c1ccc(/C=C/c2nc3ccccc3c(=O)[nH]2)cc1	-86.5	-64.3	-3.5	0.7	-76.0
Cc1onc(-c2ccccc2Cl)c1C(=O)Nc1ccc(-c2cn3cccnc3n2)cc1	94.2*	73.2	0.0	-9.8	3.3
COC(=O)C1CCC(=O)N1C(c1ccc(OC)cc1)c1cc(OC)c(OC)c(OC)c1 (stereo not drawn)	-25.7	10.1	-19.9	52.3*	27.8

Assay outcomes deposited in PubChem BioAssay by several laboratories.
